96 molecules from PubChem BioAssay AID1321 (The Scripps Research Institute Molecular Screening Center, 2008) can be followed below.

In all, about 220,000 compounds went through this assay and about 2,600 (1.2%) were called active. Shown is part of a subset that was picked to be rich in actives. Values without a mark were called inactive.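 Rule for the calls: active = activation above the mean of all tested compounds plus 3 SD, set per screening run (cut at about 8.8% in these data); inactive = the rest.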

This test addresses Wee1-like protein kinase (Homo sapiens) (UniProt P30291). Put plainly: Wee1 degradation inhibitors, primary screen, cell-based, HeLa, Wee1K328M-luciferase, luminescence (AID 1321).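 Note: cells exposed to compound for 20 h before luminescence read; 0% = DMSO alone and 100% = MG132 at 30 µM.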 The settings on record: HeLa Luc-Wee1K328M stability, at 5 µM, hits give high values, 100% = proteasome inhibitor MG132 effect.
As for `O=S(=O)(Cc1noc(-c2ccc(OC(F)(F)F)cc2)n1)c1ccc(F)cc1`, the reporter increase was 4.61%.
`CCOC(=O)c1nnn2c3ccccc3c(=O)n(C)c12`: the reporter increase is -0.3%.
Next, `O=C(CCCCCN1C(=O)c2cccc3cccc(c23)C1=O)NCc1ccco1`: -0.37%; `Cc1nc2cccnc2nc1C`: 6.05%.
Consider `Nc1nc(Nc2ccccc2)nc(NCCO)c1[N+](=O)[O-]`, for which the reporter increase is -3.26%.
Under `CCn1c(SCC(=O)N/N=C/c2ccccc2OCC(=O)O)nnc1-c1ccc(C(C)(C)C)cc1` stands 0.66%; under `COc1ccc(CC(=O)N/N=C(\C)c2ccccn2)cc1`, 3.82%; under `CN(C)S(=O)(=O)N1CCN(c2ccc([N+](=O)[O-])cc2)CC1`, 6.3%.
Next, `Cc1ccc(NC(=O)CS(=O)CC(=O)N(c2ccccc2)C(C)C(=O)NC2CCCC2)cc1` (stereo unspecified): 10.2% (active); `Cc1ccc(NC(=O)CC(=O)Nc2ccc(C)cc2)cc1`: 1.54%; `Cc1cccc(C2C3=C(CCCC3=O)N=C3c4ccccc4C(=O)C32)c1` (stereo unspecified): 2.45%.
Next, `Cc1ccc(NC(=O)OCCNC(=O)c2ccncc2)cc1`: 14.4% (active); `CCCC1=Nc2cc(C(=O)NCc3ccco3)ccc2Sc2ccccc21`: 11.6% (active); `COc1ccc([N+](=O)[O-])cc1N(CC(O)CN(CC(C)C)CC(C)C)S(=O)(=O)c1ccc(C)cc1` (stereo unspecified): -0.64%.
`COc1ccccc1N1CCN(c2ccc([N+](=O)[O-])nc2)CC1`: the reporter increase is 12.9% (active).
Under `Nc1nnc(SCn2nnc3ccccc3c2=O)s1` stands -0.04%; under `CCOc1ccccc1NC(=O)C1CCN(S(=O)(=O)c2c(C)nn(C)c2C)CC1`, -1.78%.
Next, `Cc1cc(C)c2c(n1)sc1c(=O)n(-c3ccccc3)c(=O)[nH]c12`: 17.8% (active); `COc1cc(N2C(=O)CC3(CCCC3)CC2=O)cc(OC)c1OC`: -3.15%; `O=C(COc1ccc([N+](=O)[O-])cc1Cl)Nn1cnnc1`: -0.06%.
For `COc1ccc(NC(=O)/C(Cl)=C(/Cl)S(=O)Cc2ccc(C)cc2)cn1` (stereo unspecified), the reporter increase was 11% (active).
Next, `CCCc1nc(-c2cc3cc(C)ccc3[nH]c2=O)no1`: -2.96%; `CC(C)N(Cc1nc(-c2ccc3c(c2)OCO3)no1)CC1CCC(=O)N1` (stereo unspecified): 2.1%.
Under `COc1ccccc1C(=O)n1nc(-c2ccccc2)nc1N` stands 0.74%; under `CCCCOc1ccc(CON(C(C)=O)C(C)=O)cc1Cl`, -0.35%.
Under `Cc1ccc(C(=O)Nc2cccc3ncccc23)cc1[N+](=O)[O-]` stands 54.1% (active).
`O=C(O)C(c1ccccc1)C1(O)CCCCC1` (stereo unspecified): the reporter increase is 7.89%.
With `COc1ccc(/C=N/Nc2nc3ccccc3o2)cc1OC`, the reporter increase is 4.92%.
Under `O=C(NNc1ccccn1)c1ccc(Cl)nc1` stands -1.7%; under `CCOC(=O)C/C(C)=N\Nc1ccc([N+](=O)[O-])cc1[N+](=O)[O-]`, -1.73%; under `Cc1ccc(NC(=S)NC(=O)/C=C/c2ccc(Cl)cc2)cc1`, 2.86%.
Consider `Cc1cc(O)c(NC(=O)c2ccc(C)c([N+](=O)[O-])c2)cc1C`, for which the reporter increase is 2.32%.
Under `O=C(O)C1CCN1C1CCCCC1` (stereo unspecified) stands 8.91% (active); under `CCN(CC(=O)NC1CCS(=O)(=O)C1)S(=O)(=O)c1ccccc1` (stereo unspecified), -0.95%.
Under `C=CCn1c(-c2ccc3[nH]c(C)c(C)c3c2)n[nH]c1=S` stands -4.16%.
Under `O=C(CNCc1cccs1)Nc1cc(S(=O)(=O)N2CCCC2)ccc1Cl` stands 8.84% (active); under `O=C(NCc1ccco1)C1CCCN1S(=O)(=O)c1ccccc1C(F)(F)F` (stereo unspecified), -1.13%; under `COc1ccccc1P(=O)(c1ccccc1)c1ccccc1NC(C)=O` (stereo unspecified), 0.01%.
On to `COc1ccc(CCN2C(=O)N(c3ccc(OC)cc3)C(=O)C2CC(=O)Nc2ccc(OC)cc2)cc1` (stereo unspecified), for which the reporter increase is -1.78%.
As for `CC1(c2ccccc2)CC(C)(C)N(C(=O)c2cc([N+](=O)[O-])cc([N+](=O)[O-])c2)c2ccccc21` (stereo unspecified), the reporter increase was -3.96%.
Next, `O=C(CNCc1ccco1)Nc1cc(S(=O)(=O)N2CCOCC2)ccc1N1CCCC1`: -2.01%.
Regarding `Cc1cc(C)cc(NS(=O)(=O)c2ccc(F)cc2)c1`, the reporter increase was -2.79%.
For the molecule `Cn1ccc(NC(=O)Nc2ccc(Cl)cc2)n1`, the reporter increase is 2.1%.
Under `CCOC(=O)Cc1cc(=O)[nH]c(/N=C(\N)Nc2ccc(OC)cc2)n1` stands 0.86%.
Next, `O=c1c2ccccc2nc(CSc2nnnn2-c2ccccc2)n1-c1ccccc1`: 5.88%; `Cn1c(SCC(=O)Nc2ccc(Cl)cc2)nc(O)cc1=O`: -2.26%.
`Cc1ccc(NC(=O)CN2CCc3ccccc3C2)cc1`: the reporter increase was 12.7% (active).
Under `O=C(CSc1nnnn1-c1ccc(O)cc1)c1ccc(F)cc1` stands -3.92%; under `Cc1ccc(NC(=O)/C(=C\c2ccccc2)NC(=O)c2ccco2)cc1`, 2.36%; under `NNC(=O)c1ccc(COCC(F)(F)C(F)F)cc1`, 2.09%.
On to `COc1cc(C(F)(F)F)c(C(=O)N(C)c2ccc(Cl)cc2)cn1`, for which the reporter increase was -1.97%.
Next, `O=C(NNc1ccccc1Cl)C(O)(c1cccc(C(F)(F)F)c1)c1cccc(C(F)(F)F)c1`: 16.5% (active); `CCCC(=O)n1nc(-c2ccccc2)nc1N`: -0.53%; `CSCCC(Nc1nc2ccccc2s1)C(=O)O` (stereo unspecified): 1.41%.
Under `CCOc1ccc(N2C(=O)CC(N(O)c3ccccc3)C2=O)cc1` (stereo unspecified) stands 7.01%.
For the molecule `O=C(COc1ccccc1Cl)Nc1ccc(C(=O)c2ccc(C(=O)O)cc2)cc1`, the reporter increase was -1.08%.
Under `NC(=S)N/N=C/c1ccc([N+](=O)[O-])cc1` stands -3.91%; under `Cn1nc(C(F)(F)F)cc1C(=O)O`, -1.44%; under `O=C(Cc1ccc(F)cc1)NC1CCCC1`, -1.42%.
Consider `O=c1cc(CSc2ccc(Cl)cc2)nc(N2CCOCC2)[nH]1`, for which the reporter increase is 4.27%.
Under `COc1ccc(Nc2cc(Cl)ccc2C(=O)O)cn1` stands 2.84%; under `CN(C)C(=O)c1nc2ccc(Cl)cn2c1CNCc1cccc(OC(F)(F)F)c1`, 0.21%.
For `C#CCNc1ccc(C(=O)OCC)cc1`, the reporter increase was -0.22%.
Next, `Cc1ccc(-c2nc3ccccc3[nH]c2=O)cc1`: 9.13% (active); `O=[N+]([O-])c1cccc2ncccc12`: -1.36%; `CCc1ccccc1NC(=O)CSc1nnc(CCNC(=O)OC(C)(C)C)o1`: 5.87%.
Next, `CN1CCN(C(c2cc3cc4c(cc3[nH]c2=O)OCCO4)c2nnnn2C2CCCC2)CC1` (stereo unspecified): 11.8% (active); `CCOc1ccc(-n2cnc3c(=O)[nH]c(N)nc32)cc1`: -1.45%; `Cc1ccc2c(Cl)c(C(=O)Nc3nn[nH]n3)sc2c1`: -0.87%.
Next, `COc1ccc(CS(=O)/C(Cl)=C(/Cl)C(=O)Nc2ccc(OC)nc2)cc1` (stereo unspecified): 17.4% (active); `COc1ccc(CCNC(=O)C(=O)Nc2ccc3nc4n(c(=O)c3c2)CCCCC4)cc1OC`: 1.04%.
Consider `Cc1c(S(=O)(=O)NCc2ccccc2)c(=O)n(C)c(=O)n1C`, for which the reporter increase was -0.22%.
Next, `COCCCNC(=O)c1c(F)c(F)c(F)c(F)c1F`: 9.02% (active); `CCNc1nc(Oc2ccc(C(=O)OC)cc2)nc(N2CCOCC2)n1`: 1.78%.
Under `O=C(O)C(NS(=O)(=O)c1cccc2nsnc12)c1ccccc1` (stereo unspecified) stands -0.72%; under `CC#CC[N+](C)(C)CCCCCC`, 3.56%.
`O=C1CC(Cc2ccc(Cl)cc2)C(=O)N1c1cc(Cl)ccn1` (stereo unspecified): the reporter increase was 2.19%.
Under `CC(CN1CCOCC1)c1ccccc1` (stereo unspecified) stands 11.8% (active); under `S=C(NNC(=S)NC1CC2C=CC1C2)NC1CC2C=CC1C2` (stereo unspecified), -1.36%; under `CS(=O)(=O)c1sc(C(=O)NC(=S)Nc2ccc(OC(F)(F)F)cc2)c2c1C=CCC2`, 3.21%.
Next, `CCOC(=O)c1ccc(NC(=O)Cn2cnc3cc(C)c(C)cc32)cc1`: -1.24%; `CCOc1ccc(CN(Cc2ccco2)C(c2cccs2)c2nnnn2C(C)(C)C)cc1` (stereo unspecified): 9.99% (active).
Under `Cc1ccc(-c2nc(CS(=O)CC(=O)NC3CCCC3)c(C)o2)cc1` (stereo unspecified) stands 2.35%; under `CCOc1ccc(N2CC(C(=O)N/N=C/c3sccc3C)CC2=O)cc1` (stereo unspecified), -2.91%.
With `O=C(COC(=O)c1ccc(S(=O)(=O)Nc2ccccc2)cc1)NCC1CCCO1` (stereo unspecified), the reporter increase is -1.62%.
Under `CCc1ccc(S(=O)(=O)Nc2ccc(C)c(NS(C)(=O)=O)c2)cc1` stands -2.18%; under `O=C(NN1C(=O)C2C(C1=O)C1C=CC2C12CC2)c1ccccc1Cl` (stereo unspecified), 1.5%.
Under `O=C(NC(=S)Nc1cccc2c(O)cccc12)c1cccc(Br)c1` stands -1.09%.
Under `c1ccc(Nc2nc(-c3ccncc3)cs2)nc1` stands 11.1% (active).
Take `COc1c(N2CCN(C(=S)Nc3ccccc3F)C(C)C2)c(F)cc2c(=O)c(C(=O)O)cn(C3CC3)c12` (stereo unspecified): the reporter increase is -0.39%.
Next, `CCCSc1ncccc1C(=O)O`: 5.65%.
On to `O=C1C(Cc2ccc(O)cc2)NC(=S)N1Cc1ccccc1` (stereo unspecified), for which the reporter increase is -2.34%.
Consider `CCn1c(=O)c([N+](=O)[O-])c(NCc2ccc3c(c2)OCO3)c2ccccc21`, for which the reporter increase was -2.11%.
As for `Cc1cc(C)c2c(-n3cccc3)c(NC(=O)OCc3ccccc3)sc2n1`, the reporter increase is -2.38%.
Next, `CC(C)c1ccc(Nc2ncccc2C#N)cc1`: 19.9% (active); `CCC(C)Cn1c(O)cc2nn(-c3nc4ccccc4s3)c(=O)c-2c1C` (stereo unspecified): -4.96%.
